# “And” between values parts separate entries of the source, which are not always exact repeats. Equal values may be shown once. Results filed as inconclusive are left out. Where a call stands in place of a potency, no number is given. The source made the active and inactive calls. Unless noted, calls come from the whole dose curve; as a rule, active = well fitted curve in the direction sought with a large enough effect; inconclusive = small, poorly fitted or top-dose-only effect, or another doubt; inactive = no such curve, though single readings can be large; an effect the other way counts as inactive or inconclusive.
# Key:
# [1] = High-throughput drug toxicity screening in the BPDCN cell line Gen2.2 (AID 1224824; call rule not given here); settings: Gen2.2 BPDCN cells; at 45.8 µM (top of the series)
# How it was run: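 CellTiter-Glo luminescence read after 48 h compound exposure at 37 C defines viability; percent activity set with DMSO as 100% and bortezomib (9.2 uM final) as 0%. 500 exponentially growing cells per well, RPMI plus 10% FBS.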
# [2] = High-throughput drug toxicity screening in the BPDCN cell line Cal-1 (AID 1224825; call rule not given here); settings: Cal-1 BPDCN cell viability, qHTS; at 45.8 µM (top of the series)
# How it was run: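 CellTiter-Glo luminescence after 48 h compound exposure; percent activity scaled with DMSO as 100% and bortezomib (9.2 uM final) as 0%. Cal-1 cells seeded at 500/well in RPMI, 10% FBS, no phenol red.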
# [3] = qHTS assay for measurement of the activity of small molecule inhibitors on Zika virus induced Caspase-3 activity in human iPSC derived neural progenitor cells (hNPCs) (AID 1224857); note: nearly all actives have a fitted effect of over 65% in size
# How it was run: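 Caspase-3/7 induction by a 6-hour ZIKV infection was quantified with a luminescent Caspase-Glo 3/7 reagent incubated 30 minutes at room temperature. Compounds were preincubated with hNPCs for 1 hour; inhibition was calculated against uninfected and infected control wells.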
# [4] = qHTS assay for measurement of the activity of small molecule inhibitors on Zika virus induced Caspase-3 activity in human astrocytoma cells (AID 1224859)
# How it was run: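 In SNB-19 cells plated at 250 cells/well and grown 16-20 h, compounds were applied 1 h before ZIKV (2 FFU/cell). Six hours later caspase-3/7 luminescence was recorded.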
# [5] = qHTS Screen of the MIPE 4.0 Collection Against Ewings Sarcoma (TC32) (AID 1259256); note: nearly all actives have a fitted effect of over 45% in size; note: potency is the fitted concentration of half-maximal effect
# How it was run: (§1)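 Viability screen: 48 h incubation at 37C, 95% humidity, 5% CO2 with serially titrated compound, followed by CellTiter-Glo readout.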
# [6] = qHTS assay to identify small molecule inhibitors of chordoma cells - UCH-1 (AID 1259355); note: nearly all actives have a fitted effect of over 55% in size; note: potency is the fitted concentration of half-maximal effect
# How it was run: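 Screening used approved and investigational drugs in 15-point titration against 800 seeded cells per well. A fixed combination of auranofin with camptothecin, doxorubicin, rubitecan and topotecan followed compound addition, and growth was scored by CellTiter-Glo after 48hr.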
# [7] = qHTS assay to identify small molecule inhibitors of chordoma cells - UCH-2 (AID 1259356); note: potency is the fitted concentration of half-maximal effect
# [8] = P-glycoprotein substrates identified in KB-3-1 adenocarcinoma cell line, qHTS therapeutic library screen (AID 1346986); note: nearly all actives have a fitted effect of over 60% in size;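 note: potency is the fitted concentration of half-maximal effect; potency is for cytotoxicity meaning loss of cell viability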
# How it was run: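 In 1536-well format, 500 cells/well received pinned compound titrations and were incubated 72 h, 5% CO2. Viability was read by CellTiter-Glo; cytotoxic if AC50 < 10 uM and efficacy >50%.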
# [9] = P-glycoprotein substrates identified in KB-8-5-11 adenocarcinoma cell line, qHTS therapeutic library screen (AID 1346987); note: nearly all actives have a fitted effect of over 65% in size; note: potency is the fitted concentration of half-maximal effect
# How it was run: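 Compounds are pinned in dose-response onto KB-8-5-11 cells (500 cells/well, colchicine-free medium) and left 72 h at 37 degree C. CellTiter-Glo luminescence then yields AC50 values.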
# [10] = qHTS Screen of the MIPE 4.0 Collection Against Ewings Sarcoma (TC71) (AID 1259253); note: nearly all actives have a fitted effect of over 40% in size; note: potency is the fitted concentration of half-maximal effect
# How it was run: as §1
# [11] = Identifying Small Molecule Inhibitors of Pancreatic Cancer Stem Cells (Panc1, Spheroid) (AID 1259359);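 note: compound exposure lasted 48 h before reading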
# How it was run: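 Luminescent ATP readout (CellTiter-Glo) quantifies surviving cells after a 48 h drug incubation. Normalization uses DMSO wells as no inhibition and media-only wells as full inhibition; bortezomib served as positive control.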
# [12] = Identifying Small Molecule Inhibitors of Pancreatic Cancer Stem Cells (A278, Adherent) (AID 1259361); note: nearly all actives have a fitted effect of over 35% in size
# How it was run: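 Monolayer and spheroid cultures are compared. Spheroids form over 14 days in stem cell medium on hydrogel-coated low-attachment plates, then are exposed to compound for 48 h before CellTiter-Glo luminescence.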
# [13] = Immunotoxin (HA22) sensitization/mitigation study. Vehicle arm (PBS) (AID 1159510; call rule not given here; note: potency is the fitted concentration of half-maximal effect)
# [14] = Identifying Small Molecule Inhibitors of Pancreatic Cancer Stem Cells (SN12C, Spheroid) (AID 1259360); settings: Potency: SN12C spheroid viability; note: potency is the fitted concentration of half-maximal effect
# How it was run: (§2)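 Viability is scored by CellTiter-Glo luminescence 48 h after dosing, expressed as percent activity against vehicle and no-cell references. Spheroid formats rely on cells cultured 14 days in stem cell media beforehand.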
# [15] = target: Atrial natriuretic peptide receptor 1 (Homo sapiens) (UniProt P16066); assay: Natriuretic polypeptide receptor (hNpr1) antagonism - Pilot screen (AID 1347049; calls by dose curve;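 note: agonist-evoked cGMP luminescence read 20 min after hNppA addition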; note: potency is the fitted concentration of half-maximal effect)
# Chain of Atrial natriuretic peptide receptor 1 (Homo sapiens) (P16066 whole entry, looked up): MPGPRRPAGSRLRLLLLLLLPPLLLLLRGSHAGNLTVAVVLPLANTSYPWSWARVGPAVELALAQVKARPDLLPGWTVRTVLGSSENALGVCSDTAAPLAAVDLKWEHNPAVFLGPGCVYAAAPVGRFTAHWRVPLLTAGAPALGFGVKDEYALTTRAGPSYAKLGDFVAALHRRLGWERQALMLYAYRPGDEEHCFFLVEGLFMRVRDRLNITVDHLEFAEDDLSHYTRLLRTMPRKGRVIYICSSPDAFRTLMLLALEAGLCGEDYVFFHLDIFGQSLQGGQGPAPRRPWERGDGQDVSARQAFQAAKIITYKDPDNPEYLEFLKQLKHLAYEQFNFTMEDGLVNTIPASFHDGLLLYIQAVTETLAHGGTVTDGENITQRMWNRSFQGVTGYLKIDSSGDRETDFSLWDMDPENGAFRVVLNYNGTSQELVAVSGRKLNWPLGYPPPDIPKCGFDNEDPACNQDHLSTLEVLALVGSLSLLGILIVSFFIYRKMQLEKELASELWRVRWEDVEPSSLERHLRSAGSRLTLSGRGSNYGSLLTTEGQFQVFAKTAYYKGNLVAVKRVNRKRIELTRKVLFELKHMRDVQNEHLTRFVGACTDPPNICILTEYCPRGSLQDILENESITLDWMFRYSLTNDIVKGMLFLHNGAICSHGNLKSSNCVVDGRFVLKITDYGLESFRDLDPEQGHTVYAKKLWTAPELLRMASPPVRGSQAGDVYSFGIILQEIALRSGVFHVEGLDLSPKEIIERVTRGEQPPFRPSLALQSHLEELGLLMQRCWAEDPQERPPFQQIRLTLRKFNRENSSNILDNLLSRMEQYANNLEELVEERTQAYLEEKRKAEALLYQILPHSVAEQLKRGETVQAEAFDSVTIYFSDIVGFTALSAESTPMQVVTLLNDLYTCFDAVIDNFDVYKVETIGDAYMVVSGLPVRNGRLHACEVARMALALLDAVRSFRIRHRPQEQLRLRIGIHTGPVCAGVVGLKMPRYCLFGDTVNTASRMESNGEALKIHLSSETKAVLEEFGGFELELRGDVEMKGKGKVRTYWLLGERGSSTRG
# How it was run: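 cGMP-sensor HEK293/hNpr1 cells, 1500/well, plated overnight at 37C. 2% GloSensor reagent, 2 h RT. Compound (23 nL pin transfer) 30 min RT, baseline luminescence pre-read. 0.1 nM hNppA, 20 min RT, post-read.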
# [16] = Immunotoxin (SS1P) sensitization/mitigation study. Vehicle arm (DMEM) (AID 1159513; call rule not given here; note: potency is the fitted concentration of half-maximal effect)
# [17] = Identifying Small Molecule Inhibitors of Pancreatic Cancer Stem Cells (A2780, Spheroid) (AID 1259357); settings: Potency: A2780 spheroid viability;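 note: compound exposure lasted 48 h before the ATP luminescence read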
# How it was run: as §2
# [18] = Identifying Small Molecule Inhibitors of Pancreatic Cancer Stem Cells (Panc1, Adherent) (AID 1259362); settings: Potency: viability;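 note: compound exposure lasted 48 h before the viability read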
# How it was run: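 Cytotoxicity read by CellTiter-Glo luminescence after 48 h compound exposure at 37C; percent activity scaled between DMSO-treated cells and cell-free wells. Spheroid formats used cells pre-formed 14 days in stem cell media on hydrogel.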
smiles,measurement,setting,value
COc1ccc2c(c1OC)CN1CCc3cc4c(cc3C1C2)OCO4 (stereo unspecified),"cell viability, % of control (lower = more cytotoxic)",[1],173%
same,viability (% of control),[2],62.2%
same,Potency,[3],inactive
same,outcome,[4],inactive
same,Potency,[5],inactive
same,Potency,[6],inactive
same,Potency,[7],inactive
same,Potency,[8],9.2 µM (active)
same,Potency,[9],inactive
Cc1cc(SCc2sc(-c3ccc(C(F)(F)F)c(F)c3)nc2C)ccc1OCC(=O)O,"cell viability, % of control (lower = more cytotoxic)",[1],144%
same,viability (% of control),[2],109%
same,Potency,[10],23.5 µM (active)
same,outcome,[11],inactive
same,IC50 (viability decrease),[12],inactive
same,Potency,[8],inactive
O=[N+]([O-])c1cc([As](=O)(O)O)ccc1O,Potency,[3],inactive
same,outcome,[4],inactive
same,Potency,[6],inactive
same,Potency,[7],inactive
CNC(=O)c1ccc(N2C(=S)N(c3ccc(C#N)c(C(F)(F)F)c3)C(=O)C23CCC3)cc1F,"cell viability, % of control (lower = more cytotoxic)",[1],16.5%
same,viability (% of control),[2],7.78%
same,Potency,[3],inactive
same,outcome,[4],inactive
same,Potency,[5],23.5 µM (active)
same,IC50 (viability decrease),[12],23.5 µM (active)
c1ccc2c(c1)Nc1ccccc1S2,Potency,[3],inactive
same,outcome,[4],inactive
same,Potency,[6],inactive
same,Potency,[7],inactive
Cn1cc(C2=C(c3cn(C4CCN(Cc5ccccn5)CC4)c4ccccc34)C(=O)NC2=O)c2ccccc21,Potency,[13],4.18 µM (active)
same,"cell viability, % of control (lower = more cytotoxic)",[1],265%
same,viability (% of control),[2],14.5%
same,Potency,[3],inactive
same,outcome,[4],inactive
same,Potency,[10],6.62 µM (active)
same,Potency,[5],8.33 µM (active)
same,Potency,[14],inactive
same,Potency,[8],inactive
CC1NCCOC1c1ccccc1 (stereo unspecified),Potency,[3],inactive
same,outcome,[4],inactive
same,Potency,[6],inactive
same,Potency,[7],inactive
N[C@@H](Cc1ccc(Oc2cc(I)c(O)c(I)c2)c(I)c1)C(=O)O,Potency,[3],inactive
same,outcome,[4],inactive
same,Potency,[6],inactive
same,Potency,[7],inactive
C[C@@H]1O[C@@H](O[C@H]2C[C@@H](O)[C@]3(CO)[C@H]4[C@H](O)C[C@]5(C)[C@@H](C6=CC(=O)OC6)CC[C@]5(O)[C@@H]4CC[C@]3(O)C2)[C@H](O)[C@H](O)[C@H]1O,"cell viability, % of control (lower = more cytotoxic)",[1],26%
same,viability (% of control),[2],3.79%
same,Potency,[3],inactive
same,outcome,[4],inactive
same,Potency,[10],0.0418 µM (active)
same,Potency,[5],0.059 µM (active)
same,Potency,[6],158 nM (active) and 63.1 nM (active)
same,Potency,[7],65.1 nM (active) and 51.7 nM (active)
same,Potency,[15],inactive
CC(O)(CS(=O)(=O)c1ccc(F)cc1)C(=O)Nc1ccc(C#N)c(C(F)(F)F)c1 (stereo unspecified),Potency,[16],inactive
same,"cell viability, % of control (lower = more cytotoxic)",[1],9.43%
same,viability (% of control),[2],3.75%
same,Potency,[3],inactive
same,outcome,[4],inactive
same,Potency,[10],2.35 µM (active)
same,Potency,[5],2.64 µM (active)
same,Potency,[9],inactive
same,Potency,[15],inactive
C=CCN1CC[C@]23c4c5ccc(O)c4O[C@H]2C(=O)CC[C@@]3(O)[C@H]1C5,Potency,[3],inactive
same,outcome,[4],inactive
same,Potency,[6],inactive
same,Potency,[7],inactive
CC(=O)Nc1cc([As](=O)(O)O)ccc1O,Potency,[3],inactive
same,outcome,[4],inactive
same,Potency,[6],inactive
same,Potency,[7],inactive
CCn1cc(C(=O)O)c(=O)c2ccc(C)nc21,Potency,[3],inactive
OCCOc1ccccc1,Potency,[3],inactive
same,outcome,[4],inactive
same,Potency,[6],inactive
same,Potency,[7],inactive
O=C(O)C(=O)c1cn(Cc2ccccc2)c2ccc(-c3ccc(OC(F)(F)F)cc3)cc12,Potency,[13],23.5 µM (active)
same,"cell viability, % of control (lower = more cytotoxic)",[1],171%
same,viability (% of control),[2],118%
same,Potency,[3],inactive
same,outcome,[4],inactive
same,Potency,[5],inactive
same,outcome,[11],inactive
same,Potency,[14],18.7 µM (active)
same,Potency,[8],inactive
same,Potency,[9],inactive
CC(C)=CC1C(C(=O)OCc2cccc(Oc3ccccc3)c2)C1(C)C (stereo unspecified),Potency,[3],inactive
same,outcome,[4],inactive
same,Potency,[6],inactive
same,Potency,[7],inactive
Fc1ccc(C(OCCN2CCN(CCCc3ccccc3)CC2)c2ccc(F)cc2)cc1,"cell viability, % of control (lower = more cytotoxic)",[1],57.3%
same,viability (% of control),[2],3.89%
same,Potency,[3],inactive
same,outcome,[4],inactive
same,Potency,[10],18.7 µM (active)
same,Potency,[5],26.4 µM (active)
same,Potency,[6],31.6 µM (active)
same,Potency,[9],10.5 µM (active)
same,Potency,[15],inactive
CC1=C2C[C@@H]3[C@@H](CC=C4C[C@@H](O)CC[C@@]43C)[C@@H]2CC[C@]12O[C@H]1C[C@H](C)CN[C@H]1[C@H]2C,Potency,[13],23.5 µM (active)
same,Potency,[16],20.9 µM (active)
same,"cell viability, % of control (lower = more cytotoxic)",[1],107%
same,viability (% of control),[2],116%
same,Potency,[3],inactive
same,outcome,[4],inactive
same,Potency,[14],inactive
same,IC50 (viability decrease),[12],inactive
same,Potency,[9],inactive
O=c1[nH]c2ccccc2n1CCCN1CCC(n2c(=O)[nH]c3cc(Cl)ccc32)CC1,"cell viability, % of control (lower = more cytotoxic)",[1],278%
same,viability (% of control),[2],61.6%
same,Potency,[3],inactive
same,outcome,[4],inactive
same,Potency,[10],inactive
same,Potency,[5],inactive
same,Potency,[6],inactive
same,Potency,[7],inactive
same,Potency,[15],inactive
NP(N)(=O)NC(=O)c1ccc(F)cc1,Potency,[3],inactive
same,outcome,[4],inactive
same,Potency,[6],inactive
same,Potency,[7],inactive
CCCCC/C=C\C/C=C\C/C=C\C/C=C\CCCC(=O)NC1CC1,Potency,[13],inactive
same,Potency,[16],inactive
same,Potency,[14],inactive
C[C@]12CCC(=O)C(O)=C1CC[C@@H]1[C@@H]2CC[C@]2(C)C(=O)CC[C@@H]12,Potency,[13],inactive
same,Potency,[16],inactive
same,Potency,[3],inactive
same,outcome,[4],inactive
same,Potency,[17],inactive
same,Potency,[14],inactive
same,Potency,[18],inactive
same,Potency,[15],inactive
O=C(NC(O)C(Cl)(Cl)Cl)NC(O)C(Cl)(Cl)Cl (stereo unspecified),Potency,[3],inactive
same,outcome,[4],inactive
same,Potency,[6],inactive
same,Potency,[7],inactive
C=C(C)[C@H]1Cc2c(ccc3c2O[C@@H]2COc4cc(OC)c(OC)cc4[C@@H]2C3=O)O1,"cell viability, % of control (lower = more cytotoxic)",[1],45.8%
same,viability (% of control),[2],11.5%
same,Potency,[3],inactive
same,outcome,[4],inactive
same,Potency,[10],4.69 µM (active)
same,Potency,[5],0.743 µM (active)
same,Potency,[7],inactive
same,Potency,[9],13 nM (active) and 2.64 µM (active)
same,Potency,[15],0.135 µM (active)

# — PubChem BioAssay (NCATS)
